# Most compounds without a hit are left out; they make up all but 9.6% or so of the library.
# L major viab: Leishmania major promastigote growth inhibition | inhibition, % at 10 µM | 200,000 compounds, 9% hits | Leishmania major promastigotes, resazurin fluorescence viability | AID 1063; in the data active means inhibition above about 50%;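 further: promastigotes grown with compound for 44 hours at 28 °C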
# HCT116 bCat-KO: beta-catenin-lacking colon tumor cell growth suppression; AID 818; viability, % at 10 µM; HCT116 beta-catenin knockout viability, CellTiter-Glo, 60 h; hits give low values; 140,000 compounds, 1.5% hits;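 active means viability at or under a set limit, the compound median less 4 SD, cut at about 6% in these data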
# Ins promoter up: MIN6 insulin promoter up-regulation | MIN6 insulin promoter-GFP reporter, high-content imaging; hits give high values | 190,000 compounds, 0.3% hits | z-score at 5 µM;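 active means z-score above 3 at 5 µM with at least 500 cells counted in the well; inconclusive means wells under 500 cells, flagged as cytotoxic or low count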
# PTEN del growth: suppresses growth of cells with PTEN deletion | HCT116 PTEN-null viability, CellTiter-Glo, 60 h; hits give low values | viability, % at 10 µM | 140,000 compounds, 1.2% hits;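 active means viability at or below a set limit, 4 SD under the median of all tested compounds, cut at about 3.7% in these data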;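 further: PTEN knockout HCT116 line with beta catenin targeted HCT116 as companion control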
# Autophagy mod: alters autophagy in cells; MEF GFP-LC3 puncta imaging; test concentration mostly 10 µM; calls only at 10 µM (by protocol); 190,000 compounds, 0.98% hits;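 active means percentage of spot-positive cells more than 3 SD above its plate mean, without a fluorescence outlier flag or 80% toxicity; inconclusive means no clear call, values can overlap the other calls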
# INS promoter inh: TRM-6 insulin promoter activity inhibition; TRM-6 cells (human fetal islet line), insulin promoter-eGFP reporter, imaging; reporter expression induced with tamoxifen; inhibition, % at 2 µM; 130,000 compounds, 0.9% hits;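 active means inhibition above the mean plus 3 SD, with well images judged a real hit on visual review, cut at about 60% in these data, passing the limit was not always enough; inconclusive means inhibition over the cutoff but images rejected on review; inactive means inhibition not above the cutoff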
# A number is an active result; 0 = inactive; ? = inconclusive; - = no result shown; + = active, no number.
SMILES,L major viab,HCT116 bCat-KO,Ins promoter up,PTEN del growth,Autophagy mod,INS promoter inh
CN(Cc1ccccc1)CC(O)COc1ccc(CNCCc2ccncc2)cc1 (configuration not stated),90,-,-,-,0,-
COC(=O)c1sccc1N/N=C/c1cccc(OC)c1O,0,0,0,0,0,0
Cn1cc([N+](=O)[O-])c(C(=O)Nc2ccc(C3CCCCC3)cc2)n1,0,-,0,-,0,-
Clc1ccc(C2CC(c3ccco3)n3ncnc3N2)cc1Cl (configuration not stated),51.4,0,0,0,0,0
Cc1ccc2c(c1)N(CC(=O)N1CCCCC1c1cccnc1)C(=O)CO2 (configuration not stated),77,0,0,0,0,0
Cc1nc2ccccc2nc1CN1CCC(CO)(CC2CCCCO2)CC1 (configuration not stated),69,-,0,-,0,-
CSCCCNC(=O)c1ccc(OC2CCN(CCc3ccccc3)CC2)cc1,74.6,-,-,-,0,-
Cc1ccc2c(c1)cc(CN(CCc1ccccc1)C(=O)N1CCOCC1)c1nnnn12,0,0,-,0,0,-
Cc1nnc(NC(=O)CSc2nnc(Cc3cccn3C)n2CCc2ccccc2)s1,0,0,0,0,0,-
COC(=O)c1ccc2c(=O)[nH]c(CSc3nc(C)cs3)nc2c1,0,-,0,-,+,0
CCN(CC)CCNC(=S)Nc1ccc(F)cc1,0,-,0,-,+,-
Cn1nccc1CNC(=O)c1c(Cl)cnn1C,0,0,-,0,0,73
COc1ccc2nc3c(cc2c1)c(NC(=O)c1cccs1)nn3CC(C)C,84,0,0,0,0,0
CCCOCc1ccc(O)c2ncccc12,-,-,0,-,-,-
O=C(O)C1CCCCC1C(=O)N1CC=C(c2ccccc2)CC1 (configuration not stated),61,0,-,0,0,0
COc1ccc2c3c(cccc13)N(C)N=C2C,99.6,0,0,0,0,0
CC(Sc1nc(N2CCOCC2)c2c(c1C#N)CC(C)(C)OC2)C(=O)Nc1ccccc1 (configuration not stated),0,0,0,0,0,0
CCOC(=O)N1CCC(N2CCCC(C(=O)c3cc(C)c(OC)c(C)c3)C2)CC1 (configuration not stated),93,-,-,-,0,0
CCOc1cc(/C=N/O)ccc1OCc1ccc(C)cc1,61,0,0,0,0,0
O=C(COc1ccccc1)NC1CCCc2ccccc21 (configuration not stated),51,0,0,0,0,0
Cc1noc(C)c1S(=O)(=O)N1CCCCC1,0,0,0,0,0,0
CCNC(=S)Nc1cc(OCC)c(N2CCOCC2)cc1OCC,63.7,0,0,0,0,0
CCCOC(=O)c1cccc(NC(=O)c2cccnc2)c1,0,0,0,0,0,0
CCN(CC)Cc1c(NC(=O)c2ccccc2)sc(C)c1C,0,-,0,-,0,0
Cc1cc(C)n2c(SCc3ccc(C#N)cc3)nnc2n1,0,0,0,0,0,0
SMILES,L major viab,HCT116 bCat-KO,Ins promoter up,PTEN del growth,Autophagy mod,INS promoter inh
Cc1c(C(=O)N2CCc3ccccc3C2)oc2ccc(S(=O)(=O)N3CCCCCC3)cc12,66.0,0,0,0,0,0
C=C(C)Cn1c(N2CCC(Cc3ccccc3)CC2)nc2c1c(=O)[nH]c(=O)n2C,78,0,-,0,0,0
COC(=O)c1c(C)oc2c1cc(NS(=O)(=O)c1cccs1)c1ccccc12,0,0,-,0,0,0
N=C1/C(=C\c2ccc(SCc3ccccc3)o2)C(=O)N=C2SC(CC(=O)N3CCOCC3)=NN12,-,-,0,-,-,-
CC(C)[C@H](NC(=O)[C@H](CCCN=C(N)N)NC(=O)NC(Cc1ccccc1)C(=O)O)C(=O)NC(C=O)CCCN=C(N)N (some centres not stated),82.4,0,-,0,0,0
O=C(Cc1ccc([N+](=O)[O-])cc1)Nc1ccc(Cl)cc1,0,-,0,-,0,0
Cc1cc(Cl)nc(-n2nc(C)cc2C)n1,-,-,0,-,-,-
O=C(CSc1nnc(-c2ccco2)c(-c2ccco2)n1)c1ccccc1,0,-,0,-,0,0
O=C1CCN=C(Nc2ccc(F)cc2)N1Cc1ccccc1,72,0,0,0,0,0
COc1cccc(C2NC(=O)NC(C)=C2C(=O)Nc2cc(OC)ccc2OC)c1 (configuration not stated),0,0,0,0,0,0
Cc1ccc(SCc2cc(-c3ccc(Cl)cc3)no2)cc1,0,0,3.09,0,0,-
Cc1cc(N2CCOCC2)nc2ccc(NC(=O)CCC(=O)N3CCCCC3)cc12,0,0,0,0,0,-
Cc1nn(-c2ccccc2)c(C)c1N,0,-,0,-,0,75
CC(Nc1c([N+](=O)[O-])c(=O)oc2ccccc12)C(Cl)c1ccccc1 (configuration not stated),56,0,0,0,0,-
CCOc1ccccc1NC(=S)N1CCC(NC(=O)NC23CC4CC(CC(C4)C2)C3)CC1,60,0,0,0,0,0
CCCC(=O)N1CCN(c2ccc(NC(=O)c3ccc(OCC)c([N+](=O)[O-])c3)cc2)CC1,0,0,-,0,0,0
Cc1ccc2[nH]c(O)c(N=NC(=O)c3ccc(NS(=O)(=O)c4cccs4)cc3)c2c1,-,-,0,-,-,-
O=C(NCCc1c[nH]c2ccccc12)c1cc(S(=O)(=O)N2CCCCC2)ccc1N1CCOCC1,65,0,0,0,0,0
Cc1ccc2c(c1)cc(CN(Cc1ccc3c(c1)OCO3)C(=O)c1ccccc1)c1nnnn12,59,0,0,0,0,0
N#CCc1c(C#N)c(N)nc(N2CCCC(CO)C2)c1C#N (configuration not stated),0,-,0,-,+,-
COc1ccc(C2CCCN2C(=O)Nc2ccc(Cl)cc2)cc1OC (configuration not stated),0,0,0,0,+,-
O=C1c2cccc3cccc(c23)C(=O)N1CCN1CCN(CC(O)COCc2ccc(Cl)cc2)CC1 (configuration not stated),0,3.1,-,2.7,0,0
O=C(NCc1ccco1)c1cccnc1Cl,0,0,0,0,0,-
O=C(O)c1ccc(N2C(=O)/C(=C/c3ccc(-c4ccc([N+](=O)[O-])cc4)o3)C=C2c2ccccc2)cc1,99,-,0,-,0,0
O=C(N/N=C/c1sc(N2CCOCC2)nc1-c1ccccc1)c1ccccc1F,-,-,0,-,-,-
COc1cccc(NC(=O)C(Sc2nnc(-c3ccncc3)n2-c2ccc(Cl)cc2)c2ccccc2)c1 (configuration not stated),53,0,0,0,0,0
CC(C)CCNC(=O)C(CC(C)C)N(Cc1ccc2c(c1)OCO2)C(=O)c1snc(C(N)=O)c1N (configuration not stated),92,-,0,-,0,-
Cc1cc(/C=C2/SC(=S)N(c3cccc(Cl)c3)C2=O)c(C)n1-c1cccnc1,0,-,-,-,0,0
CC(=O)N1CCC(N(C(=O)Nc2ccc(C)c(C)c2)C2CCCC2)CC1,0,0,-,0,0,0
O=C(NCC(c1cccnc1)N1CCN(c2ccccc2F)CC1)c1cccc(Cl)c1 (configuration not stated),94.4,0,0,0,0,0

# Assay outcomes as filed in PubChem BioAssay.
